# Source: ChEMBL document CHEMBL3988442, “University of Dundee, Small-Polar-MMV Screening Library” (2021)
# Tests used:
# [1] = biological target: T1, Aspartate--tRNA(Asp/Asn) ligase (Mycobacterium tuberculosis (strain ATCC 25618 / H37Rv)) (UniProt P9WFW3); assay: Assay for Asp RNA synthetase-1 from Mycobacterium tuberculosis; format: functional; parameters: scale not given: direction of the effect not stated beside the values; conditions: 30 µM; further: in the data most compounds retested in dose-response had high values
# T1 sequence (whole entry): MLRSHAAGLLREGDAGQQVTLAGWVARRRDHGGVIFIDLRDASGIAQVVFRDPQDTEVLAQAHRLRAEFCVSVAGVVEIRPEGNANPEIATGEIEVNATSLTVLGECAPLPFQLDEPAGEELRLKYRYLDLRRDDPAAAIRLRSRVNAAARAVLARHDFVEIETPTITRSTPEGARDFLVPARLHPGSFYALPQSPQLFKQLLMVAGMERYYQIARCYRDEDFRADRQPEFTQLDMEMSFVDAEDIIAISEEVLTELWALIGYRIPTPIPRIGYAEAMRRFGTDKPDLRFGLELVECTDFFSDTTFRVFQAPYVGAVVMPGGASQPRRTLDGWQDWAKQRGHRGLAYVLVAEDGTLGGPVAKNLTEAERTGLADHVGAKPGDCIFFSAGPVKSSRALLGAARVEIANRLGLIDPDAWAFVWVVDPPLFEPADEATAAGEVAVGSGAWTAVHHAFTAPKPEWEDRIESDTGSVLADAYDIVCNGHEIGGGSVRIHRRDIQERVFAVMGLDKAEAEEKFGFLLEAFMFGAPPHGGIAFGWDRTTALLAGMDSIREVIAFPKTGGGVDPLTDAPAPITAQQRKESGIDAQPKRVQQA
# [2] = biological target: Shiga toxin 2 (Escherichia coli O157:H7) (UniProt P09385+P09386); assay: E. coli 0.157:H7 Shiga Toxin SOP - stx2 screening assay; format: functional; parameters: scale not given: direction of the effect not stated beside the values; conditions: 30 µM
SMILES,Percent Effect [1] [%],Percent Effect [2] [%]
O=C(O)c1ccc(F)c(S(=O)(=O)Nc2c(F)cccc2-n2cccn2)c1,-1.78,–
CCCn1cc(C(=O)N(C)Cc2nc(-c3ccccn3)no2)c(C)n1,-0.218,–
CCNC(=O)c1ccc(N2CCCC(c3nccn3C(C)C)C2)nc1 (centres undefined),-3.8,–
Cc1cc(N2CCN(Cc3ccc(-c4cc[nH]n4)o3)CC2)cc(C)n1,0.126,–
CC(C)CN1CCCn2nc(CNC(=O)c3cccnc3O)cc2C1,-2.56,–
CSC(C)(C)CNC(=O)NC1CCN(C)CC1,-4.75,–
CC(C)(C)N1CC(C(=O)N2CCN(CCc3ccccc3)CC2)CC1=O (centres undefined),0.448,–
CC(C)Oc1ccc(CSc2nnc(CN3CCCC3=O)o2)cc1,-7.23,–
CCNC(=O)c1cnc(Cc2ccc(F)cc2)s1,-3.94,–
Cc1nc2c(c(C)c1CC(=O)Nc1ccc(Cl)cc1)c(=O)[nH]n2C,-4.86,–
NC(=O)C1CCCN1Cc1cccc(NC(=O)c2ccsc2)c1 (centres undefined),2.98,–
CN(C)C(=O)CN(C)C(=O)c1cnc(Cc2ccc(F)cc2)s1,-1.57,–
Cc1nc(C)n(CC2CCCCN2CC(=O)Nc2nncs2)n1 (centres undefined),-3.83,–
CSc1cccc(CN(C)C(=O)C2CC(=O)N(CCN(C)C)C2)c1 (centres undefined),-2.59,–
CCc1nsc(NC2CCCn3nc(CC)nc32)n1 (centres undefined),1.74,–
O=C(NCCCn1ccnc1)N1CCCC1c1ccncc1 (centres undefined),-2.68,–
CN(C)CCCNC(=O)c1cc(Br)c2c(c1)OCCO2,0.724,–
CN1C(=O)CC(C(=O)O)C12CCN(Cc1ccc(F)cc1Cl)CC2 (centres undefined),-1.07,–
COc1ccc(-n2cnnc2SCCC#N)cn1,-0.885,–
CCOC1CCN(C(=O)c2c(Cl)c3ccccc3n2C)CC1,-2.01,–
Cc1cc(F)ccc1OC1(C(=O)O)CCN(Cc2ccncc2)CC1,-3.25,–
CN(CCO)C(=O)c1coc(CN2CCN(c3ccccc3F)CC2)n1,-3.46,–

SMILES,Percent Effect [1] [%],Percent Effect [2] [%]
CCN(CC(=O)NC)C(=O)Cc1nc(-c2ccco2)oc1C,-4.7,–
CCC(=O)NCc1cc(Br)c(OC)c(OC)c1,-1.55,–
CN(Cc1ccccc1)C1(C(=O)O)Cc2ccccc2C1,-1.53,–
O=C(CCc1c[nH]cn1)N1CC[C@@H](c2ccc3ccccc3c2)[C@H](O)C1,-0.632,–
CN(C)C(=O)CNC(=O)c1cc(Br)c2c(c1)OCCO2,3,–
Cc1ccc(CNCc2nnc3n2CCCC3C(F)(F)F)s1 (centres undefined),4.24,–
Cc1nonc1CN(C)CC1(O)CCCN(CCC2CCCCC2)C1=O (centres undefined),0.149,–
CN(CCO)Cc1nnc(C2CCN(C3CCCCC3)CC2)n1C,4.1,–
Cc1cnc(C)c(N2CCN(Cc3ccc(-c4cc[nH]n4)o3)CC2)n1,0.816,–
Cc1cc(NC(=O)Cn2cc(C#N)c(=O)c3cc(Br)ccc32)no1,-2.42,–
Cc1cnn(CCNCc2ccc(OCc3csc(C)n3)cc2)c1,-0.126,–
CCc1cc(N2CCSCC2)n2nc(C)c(C)c2n1,4.1,–
O=C(NC1(c2nnn(Cc3ccncc3)n2)CCCC1)c1ccccc1,-0.678,–
O=C(NCCc1cccc(O)c1)NC1CCN(c2ccccc2)C1=O (centres undefined),-2.7,–
Cn1c(C(=O)N2CCC(C(=O)N3CCCC3)CC2)c(Cl)c2ccccc21,-5.07,–
CC(C)(C)OC(=O)NC(C)(C)c1noc(CN2CCCCC2)n1,-0.448,–
CN1CC(c2ccccc2)CC12CCN(C(=O)c1ccc(F)cc1)CC2 (centres undefined),-1.84,11.8
O=C(c1cccs1)N1CCC(n2nc(-c3ccco3)ccc2=O)CC1,-0.968,6.63
CNc1oc(-c2cc(S(=O)(=O)N3CCCCCC3)c(C)o2)nc1C#N,2.56,-18.8
CC(C)CN1CCN(C(=O)NCc2cccnc2-n2cccn2)CC1,-1.98,-22.5
Cc1nn(C)c2cn(C(C)C(=O)NCc3cccnc3)nc12 (centres undefined),-1.71,-24.9
CC(=O)NCCc1ccc(C(=O)N2CCCC2c2cnn(C)c2)cc1 (centres undefined),3.04,21.3

SMILES,Percent Effect [1] [%],Percent Effect [2] [%]
COCCN1CCc2cc(C(=O)NCC3CC3)c(NC(C)C)nc2CC1,7.66,6.55
CCOc1cccc(CNC(=O)NCC(O)c2cccc(F)c2)c1 (centres undefined),9.63,16.2
COc1cccc(-c2nc(C)c(C(=O)N[C@@H](C)C(=O)O)s2)c1,-1.66,-52
O=C1NCC[C@]12CN(Cc1ccoc1)C[C@H]2c1ccccc1,1.06,-14.1
CCc1cnc2c(c1NCc1ccncc1)c(=O)n(C)c(=O)n2C,-0.949,-7.71
CSCCCN1CC[C@@H](NC(=O)c2cnccn2)[C@H](O)C1,-0.39,2.82
Cc1nn(C)c(C)c1NC(=O)CN1CCCC1c1noc(C2CC2)n1 (centres undefined),5.58,-27.4
COCCN1CCN(Cc2cccc(C(N)=O)c2)CC1C (centres undefined),-1.6,-42.8
CC(C)c1nn(C)c(N2CCOCC2)c1CNCCS(C)(=O)=O,-2.08,-5.89
O=C(Cc1ccccn1)N1C[C@@H]2CC[C@H](C1)N(Cc1ccccc1)C2=O,-1.24,-4.09
O=C(Nc1cc(F)ccc1OCC1CCCO1)c1ccccn1 (centres undefined),2.54,37.1
Cn1nnc2c1C(COCc1ccccn1)CN(C(=O)c1cccs1)C2 (centres undefined),0.388,13.7
CNS(=O)(=O)Cc1ccc(CNC(=O)c2ccc(C)[nH]c2=O)cc1,-0.577,-39.3
CC(C(=O)NCCOc1ccc2c(c1)OCO2)n1cncn1 (centres undefined),-7.68,-4.93
c1cnc(N2CCOC3(CCN(CC4CCCCC4)CC3)C2)nc1,-0.897,-3.02
O=C1NC2(CCN(Cc3nccs3)CC2)CC1c1ccncc1 (centres undefined),0.717,2.04
CCC1=N[C@@]2(CC[C@@H]3CN(C(=O)NCc4ccccc4)C[C@@H]32)C(=O)N1C,2.18,3.06
CN(C)[C@@H]1CN(Cc2ccco2)C[C@@H]2CCCO[C@@H]21,-2,6.7
c1ccc2sc(CN3CCOC(Cn4cccn4)C3)nc2c1 (centres undefined),-0.285,27.3
c1ncn(CC2CN(Cc3noc(C4CC4)n3)CCO2)n1 (centres undefined),0.367,-20.8
CC(C)c1n[nH]c(C2CN(C(=O)c3csnn3)CCO2)n1 (centres undefined),-5.03,-13.5
c1cc(CNCC2CNc3ccnn3C2)cc(N2CCCCC2)n1 (centres undefined),-2.55,-110

SMILES,Percent Effect [1] [%],Percent Effect [2] [%]
O=C(Cc1cccs1)N1CC[C@H]2[C@@H]1CCC(=O)N2c1cccnc1,-1.62,-9.24
CN(CCn1nc2ccccn2c1=O)CC(=O)NC1CC1,-5.57,-5.23
Cc1cn2c(n1)CCC(NC(=O)CCn1cncn1)C2 (centres undefined),-0.674,21.7
c1cc2c(cc1C1CCCN1Cc1nnnn1C1CC1)OCCO2 (centres undefined),-1.25,3.61
CCn1ccnc1CN1CCOC(CNc2cccnn2)C1 (centres undefined),-0.152,-18.9
CSCC(CCO)NC(=O)Nc1cc(C)ccc1C (centres undefined),6.04,-16.3
Cc1cnn(CCNCC(=O)NCCOc2ccccc2)c1,-2.67,18.2
c1coc(-c2nnc(CN3CCOC(Cn4cccn4)C3)o2)c1 (centres undefined),-4.34,3.23
Cc1cnn(CC2CCN(CC(O)COc3ccc(F)cc3)CC2)c1 (centres undefined),1.99,-53
Cc1occc1C(=O)N1CCOCC2(CCN(Cc3nccs3)C2)C1 (centres undefined),-0.802,-26.4
Cc1ccn(-c2ccc(C(=O)N3CCCC(C(N)=O)C3)cc2)n1 (centres undefined),-3.4,8.96
Cn1cc(C[C@H]2[C@@H](O)CCN2C(=O)C2CC=CC2)cn1,7.16,-21.6
CCn1nc2c(cc1=O)CN(Cc1nc(-c3ccsc3)no1)CC2,5.03,-16.2
COCCn1ccc(=O)c(OCC(=O)Nc2ccccc2)c1C,-0.61,-38
Cc1cc(C(F)(F)F)nn1C(C)C(=O)Nc1ccncc1 (centres undefined),-0.755,-29.5
Cn1ccnc1CN1CCOCC(Cc2ccccn2)C1 (centres undefined),-1.22,17.1
Cc1ccsc1C(=O)N1C[C@@H]2CN(Cc3ccoc3)CCO[C@@H]2C1,-1.39,-11.7
c1nc2c(c(-c3ccsc3)n1)CCN(Cc1ccoc1)CC2,8.04,-46
CC(C(=O)NCc1ccnc(N2CCCC2)c1)n1cncn1 (centres undefined),-2.83,27.3
CCOCc1cccc(S(=O)(=O)N2CCSCC2)c1,-3.43,-4.15
CC(C)CCC(C)NC(=O)c1ccc(OCC(N)=O)cc1 (centres undefined),2.49,-8.96
CCOC(=O)CCCNC(=O)CN1CCN(c2ncccn2)CC1,6.48,-56.7

SMILES,Percent Effect [1] [%],Percent Effect [2] [%]
CCN(CCn1cccn1)Cc1nc(-c2ccccc2F)oc1C,-0.808,-3.06
Cc1cc(-c2nn(C)c(Cl)c2CN2Cc3ccccc3C(O)C2)no1 (centres undefined),8.53,43.3
Cc1cc(N2CCC(N(C)C(=O)c3ccccc3)CC2)nc(C)n1,-5.32,-9.61
Cc1cc(C)n(CC2CCCN2C(=O)c2ccc3c(c2)nnn3C)n1 (centres undefined),5.23,-34.8
CNC(=O)C(NC(=O)c1nccn2ccnc12)c1ccc(F)c(F)c1 (centres undefined),0.0141,14.2
CCS(=O)(=O)N1CCC(c2cc3n(n2)[C@@H](C(F)(F)F)C[C@@H](C)N3)CC1,5.23,13
Cc1ccc(=O)n(CC2(O)CCN(Cc3ccsc3)CC2)n1,-3.38,12.7
CCOc1cccc2c1OCC(C(=O)NS(=O)(=O)Cc1ccccc1)=C2,-0.211,23.7
Cc1cccc(OCCC(=O)N2CCCN(CC(N)=O)CC2)c1C,-0.457,1.67
Cc1cccc(-n2ncc(C(=O)N3CCn4c(C)nnc4C3)c2C)c1,3.68,32.6
O=S(=O)(CCNCc1ccc2c(c1)CCO2)N1CCOCC1,0.97,-25.2
CCN1CC2(CC1=O)CN(Cc1cnn(C)c1)CCN(C(C)=O)C2 (centres undefined),1.68,-2.37
CC(Cn1cccn1)NC(=O)N(C)Cc1ccc(Cl)s1 (centres undefined),-7.31,-6.54
CCc1nc(CC(=O)N2CCN(c3cnccn3)CC2)cs1,-3.74,-11.5
O=C(NC(Cc1ccsc1)c1nccs1)C1CCOCC1 (centres undefined),1.44,15.3
Cc1cnc(CN(C)C2CCN(CC(=O)Nc3nncs3)C2)o1 (centres undefined),3.17,-13.8
Cc1nc(COCc2cnc3n2CCN(CC2CCC2)C3C)cs1 (centres undefined),-6,-3.62
CCCNC(=O)c1sccc1N(C)S(=O)(=O)c1ccc(Cl)cc1,12.9,-24.4
